# Records with an inconclusive call do not appear. The source made the active and inactive calls. Unless noted, calls follow the shape of the dose curve; as a rule, active = well fitted curve in the direction sought with a large enough effect; inconclusive = small, poorly fitted or top-dose-only effect, or another doubt; inactive = no such curve, though single readings can be large; an effect the other way counts as inactive or inconclusive.
# Assays:
# [1] = qHTS to identify inhibitors of the type 1 interferon - major histocompatibility complex class I in skeletal muscle: primary screen against the NCATS Mechanism Interrogation Plate v5.0 (MIPE) Libary (AID 1347411); also: nearly all actives have a fitted effect of over 65% in size;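 as to activity change, negative = inhibition: plate controls were vehicle for no effect and reference inhibitor for full effect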
# Procedure, shortened: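 Immortalized human myoblasts (C25cl48) with HiBit knocked into endogenous HLA-B*08:01 were stimulated with 4 ng/ml IFN-beta and given compounds in 11-point 1:3 titration from 46 uM. After 24 h at 37 C, lytic HiBiT luminescence was read.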
# [2] = target: Glutathione peroxidase 1 (Homo sapiens) (UniProt P07203); assay: Primary qHTS Assay for Inhibitors of Recombinant Selenoprotein Glutathione Peroxidase 1 (GPX1) (AID 1845191); also: nearly all actives have a fitted effect of over 65% in size
# Glutathione peroxidase 1 (Homo sapiens), sequence (P07203 whole entry, looked up): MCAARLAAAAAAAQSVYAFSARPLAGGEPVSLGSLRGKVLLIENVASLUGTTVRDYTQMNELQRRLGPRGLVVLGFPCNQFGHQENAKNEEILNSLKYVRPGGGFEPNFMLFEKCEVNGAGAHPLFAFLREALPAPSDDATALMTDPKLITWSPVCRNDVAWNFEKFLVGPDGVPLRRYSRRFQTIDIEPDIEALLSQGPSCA
# Procedure, shortened: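 GR-coupled assay: compounds preincubated 30 min at room temperature with GPX1, then reaction started with CHP; final 10 nM GPX1, 1 mM GSH, 0.5 mM CHP, 0.5 mM NADPH, 100 nM GR, 0.01% BSA, pH 7.5 Tris buffer. NADPH fluorescence (340/450 nm) read at 0 and 15 min.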
# [3] = qHTS drug screen for cell cycle checkpoint inhibitors in PARPi-resistant BRCA-mutant ovarian cancer cell lines. (AID 1963452; calls by dose curve; also: potency is read from the fitted curve at half-maximal effect); details: PEO1/OlaR viability, CellTiter-Glo luminescence, 96 h; for Z-AUC: stronger effect = lower value
# Procedure, shortened: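 PEO1, PEO4 and PEO1/OlaR ovarian cancer cells, 600 per well, exposed 96 h at 37C to a dilution series. Viability read by CellTiter-Glo luminescence, normalized to DMSO and empty wells; activity summarized as Z-AUC.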
# [4] = Primary qHTS for inhibitors of nuclear receptor binding SET domain protein 2 (NSD2) in an isogenic RCH-ACV NSD2 p.E1099K mutant (9B) (AID 1645876); also: nearly all actives have a fitted effect of over 70% in size; also: potency is read from the fitted curve at half-maximal effect
# [5] = Primary qHTS for inhibitors of nuclear receptor binding SET domain protein 2 (NSD2) in an RCH-ACV wild type WT cells (2C) (AID 1645877); also: nearly all actives have a fitted effect of over 70% in size; also: potency is read from the fitted curve at half-maximal effect
# [6] = target: Phospholipid hydroperoxide glutathione peroxidase GPX4 (Homo sapiens) (UniProt P36969); assay: Primary qHTS Assay for Inhibitors of Recombinant Selenoprotein Glutathione Peroxidase 4 (GPX4) (AID 1845192); details: outcome: dose series up to 50 µM unless noted; also: nearly all actives have a fitted effect of over 65% in size; as to activity change, negative = inhibition: % is scaled to controls: 0 for no effect and ±100 for the full control effect
# Phospholipid hydroperoxide glutathione peroxidase GPX4 (Homo sapiens), sequence (P36969 whole entry, looked up): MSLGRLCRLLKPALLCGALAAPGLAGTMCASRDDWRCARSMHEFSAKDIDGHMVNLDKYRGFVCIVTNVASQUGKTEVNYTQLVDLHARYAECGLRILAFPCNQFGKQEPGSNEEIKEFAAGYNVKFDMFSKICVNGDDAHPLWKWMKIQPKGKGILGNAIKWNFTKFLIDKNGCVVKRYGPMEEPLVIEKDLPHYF
# Procedure, shortened: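 GR-coupled assay: recombinant GPX4 preincubated 30 min with compound at room temperature; final 200 nM GPX4, 1 mM GSH, 0.5 mM cumene hydroperoxide, 0.5 mM NADPH, 100 nM GR, 0.01% BSA, pH 7.5 Tris. NADPH fluorescence (340/450 nm) read at 0 and 15 min.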
# [7] = qHTS assay to identify inhibitors of the type 1 interferon - major histocompatibility complex class I in skeletal muscle: Counter screen cell viability and HiBit confirmation (AID 1347412); details: iHSKM muscle cells + IFN-b, HiBiT or CellTiter-Glo, 24 h; for activity change, negative = inhibition: at 45.9 µM (top of the series); also: potency is read from the fitted curve at half-maximal effect; as to activity change, negative = inhibition: % is scaled to controls: 0 for no effect and ±100 for the full control effect; as to all read-outs here: nearly all actives have a fitted effect of over 60% in size
# Procedure, shortened: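 HLA-B*08:01–HiBiT knock-in immortalized human myoblasts (C25cl48) stimulated with 4.0 ng/ml human IFN-beta and dosed with compound in a 12-point 1:3 titration (top final 46 uM). After 24 hrs at 37 C, HiBiT lytic luminescence or CellTiter Glo ATP read out.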
# [8] = measured here: PEO1 parental Z-AUC
structure (smiles),measurement,setting,value
NC(=S)N/N=C/c1ncccc1N,Potency,[1],inactive
same,Potency,[2],inactive
same,Z-AUC,[3],0.978 (inactive)
same,Z-AUC,[3]; [8],0.81
same,Z-AUC,[3]; measured here: PEO4 Z-AUC,0.897
CC1(C)OC2=C(C(=O)c3ccccc3C2=O)[C@H](NCc2ccccc2)[C@@H]1O,Potency,[4],7420 nM (active)
same,Potency,[5],6610 nM (active)
same,Potency,[2],inactive
same,Potency,[6],inactive
same,Z-AUC,[3],0.63 (inactive)
same,Z-AUC,[3]; [8],1.22
same,Z-AUC,[3]; measured here: PEO4 Z-AUC,1.45
same,Potency,[7]; HiBiT,9910 nM (active)
same,Potency,[7]; Viability,14000 nM (active)
Nc1nc(OC(c2ccc(-c3cccc(F)c3)cc2)C(F)(F)F)cc(-c2ccc(C[C@H](N)C(=O)O)cc2)n1 (some centres not stated),Potency,[1],inactive
same,Potency,[2],inactive
same,Potency,[6],inactive
same,Z-AUC,[3],-0.825 (inactive)
same,Z-AUC,[3]; [8],-0.615
same,Z-AUC,[3]; measured here: PEO4 Z-AUC,-0.247
Cc1cc(O)c(-c2ccc([C@@H](C)CN)cc2)c2c1[nH]c(=O)c1sccc12,Potency,[4],inactive
same,Potency,[5],inactive
same,Potency,[2],inactive
same,Potency,[6],inactive
same,Z-AUC,[3],-2.55 (inactive)
same,Z-AUC,[3]; [8],-2.78
same,Z-AUC,[3]; measured here: PEO4 Z-AUC,-2.98
same,Potency,[7]; HiBiT,39.4 nM (active)
same,"activity change, negative = inhibition",[7]; Viability,-14.1% (inactive)
CC[C@@H](Oc1cccc(CN(CCCOc2ccc(OC)cc2)c2nc3ccccc3o2)c1)C(=O)O,Potency,[1],inactive
same,Potency,[2],inactive
same,Z-AUC,[3],1.26 (inactive)
same,Z-AUC,[3]; [8],0.312
same,Z-AUC,[3]; measured here: PEO4 Z-AUC,0.341
CC(C)n1c(/C=C/[C@H](O)C[C@H](O)CC(=O)O)c(-c2ccc(F)cc2)c2ccccc21,Potency,[1],inactive
same,Potency,[2],inactive
same,Z-AUC,[3],1.2 (inactive)
same,Z-AUC,[3]; [8],1.21
same,Z-AUC,[3]; measured here: PEO4 Z-AUC,1.13
N#C/C(=C1/Nc2ccccc2S1)c1ccnc(OCc2ccc(CN3CCOCC3)cc2)n1,Potency,[1],inactive
same,Potency,[2],inactive
same,Z-AUC,[3],0.822 (inactive)
same,Z-AUC,[3]; [8],0.219
same,Z-AUC,[3]; measured here: PEO4 Z-AUC,-0.057
CCS(=O)(=O)Nc1ccc(Oc2ccc(F)cc2F)c(-c2cn(C)c(=O)c3[nH]ccc23)c1,Potency,[4],13.2 nM (active)
same,Potency,[5],7.4 nM (active)
same,Potency,[6],inactive
same,Potency,[3],38.9 nM (active)
same,Z-AUC,[3]; [8],-1.41
same,Z-AUC,[3]; measured here: PEO4 Z-AUC,-1.58
same,Potency,[7]; HiBiT,55.7 nM (active)
same,"activity change, negative = inhibition",[7]; Viability,-28.2% (inactive)
CC(=O)NCC(=O)N1[C@@H]2CC[C@H]1c1ccc(Nc3ncc(C(F)(F)F)c(NC4CCC4)n3)cc12,Potency,[4],590 nM (active)
same,Potency,[5],166 nM (active)
same,Potency,[2],inactive
same,Potency,[6],inactive
same,Z-AUC,[3],-0.104 (inactive)
same,Z-AUC,[3]; [8],-0.113
same,Z-AUC,[3]; measured here: PEO4 Z-AUC,-0.17
same,Potency,[7]; HiBiT,3130 nM (active)
same,"activity change, negative = inhibition",[7]; Viability,-29.6% (inactive)
Cn1nccc1Nc1nccc(-c2cc3c(s2)C(C)(C)N(CCN2CCOCC2)C3=O)n1,Potency,[1],inactive
same,Potency,[2],inactive
same,Potency,[6],inactive
same,Z-AUC,[3],-1.65 (inactive)
same,Z-AUC,[3]; [8],-0.829
same,Z-AUC,[3]; measured here: PEO4 Z-AUC,-0.419
CO[C@@H]1[C@@H](O)[C@H](O)[C@@H](n2c3c(Cl)cccc3c3c4c(c5c6cccc(Cl)c6[nH]c5c32)C(=O)NC4=O)O[C@H]1CO,Potency,[4],934 nM (active)
same,Potency,[5],525 nM (active)
same,Potency,[2],inactive
same,Potency,[6],inactive
same,Z-AUC,[3],-0.593 (inactive)
same,Z-AUC,[3]; [8],-0.854
same,Z-AUC,[3]; measured here: PEO4 Z-AUC,-0.743
same,Potency,[7]; HiBiT,4970 nM (active)
same,"activity change, negative = inhibition",[7]; Viability,-21.4% (inactive)
CN(C)C(N)=NC(=N)N,outcome,[1],inactive
same,Potency,[2],inactive
same,outcome,[3],inactive
COC(=O)N(CC(=O)O)Cc1cccc(OCc2nc(-c3ccc(Cl)cc3)oc2C)c1,Potency,[1],inactive
same,Potency,[2],inactive
same,Z-AUC,[3],1.24 (inactive)
same,Z-AUC,[3]; [8],-0.00269
same,Z-AUC,[3]; measured here: PEO4 Z-AUC,0.458
Cc1cc(Oc2ccc3nc(COc4ccc(CC5SC(=O)NC5=O)cc4)n(C)c3c2)cc(C)c1N (configuration not stated),Potency,[1],inactive
same,Potency,[2],inactive
same,Z-AUC,[3],-0.262 (inactive)
same,Z-AUC,[3]; [8],0.128
same,Z-AUC,[3]; measured here: PEO4 Z-AUC,-0.444
CO[C@H]1/C=C/O[C@@]2(C)Oc3c(C)c(O)c4c(O)c(c5c(c4c3C2=O)=NC2(CCN(CC(C)C)CC2)N=5)NC(=O)/C(C)=C/C=C/[C@H](C)[C@H](O)[C@@H](C)[C@@H](O)[C@@H](C)[C@H](OC(C)=O)[C@@H]1C,Potency,[1],inactive
same,Potency,[2],inactive
same,Z-AUC,[3],1.28 (inactive)
same,Z-AUC,[3]; [8],0.697
same,Z-AUC,[3]; measured here: PEO4 Z-AUC,0.909
C=C1C(=O)O[C@@H]2[C@H]3C(C)=CC[C@@]34O[C@@]4(C)CC[C@@H]12,Potency,[4],5250 nM (active)
same,Potency,[5],4680 nM (active)
same,Potency,[2],inactive
same,Potency,[6],inactive
same,Z-AUC,[3],0.243 (inactive)
same,Z-AUC,[3]; [8],0.182
same,Z-AUC,[3]; measured here: PEO4 Z-AUC,0.342
same,Potency,[7]; HiBiT,12500 nM (active)
same,"activity change, negative = inhibition",[7]; Viability,49.2% (inactive)
CC(=O)/C=C1/C(=O)N(C)c2ccccc21,Potency,[7]; HiBiT,19800 nM (active)
same,"activity change, negative = inhibition",[7]; Viability,-2.06% (inactive)
CN(C)CCN1C(=O)c2cccc3cc(NC(N)=O)cc(c23)C1=O,Potency,[4],2350 nM (active)
same,Potency,[5],1860 nM (active)
same,Potency,[2],inactive
same,Potency,[6],inactive
same,Z-AUC,[3],-0.63 (inactive)
same,Z-AUC,[3]; [8],-1.2
same,Z-AUC,[3]; measured here: PEO4 Z-AUC,-1.08
same,Potency,[7]; HiBiT,17600 nM (active)
same,"activity change, negative = inhibition",[7]; Viability,-14% (inactive)
CN1CCN(c2ccc(Nc3ncc4cc(C#N)c(=O)n(C5CCCC5)c4n3)cc2)CC1,Potency,[4],590 nM (active)
same,Potency,[5],525 nM (active)
same,Potency,[2],inactive
same,Potency,[6],inactive
same,Z-AUC,[3],-0.464 (inactive)
same,Z-AUC,[3]; [8],0.47
same,Z-AUC,[3]; measured here: PEO4 Z-AUC,0.542
same,Potency,[7]; HiBiT,9910 nM (active)
same,"activity change, negative = inhibition",[7]; Viability,-23.1% (inactive)
O=C1S/C(=C\c2ccc(OCc3cccc(B(O)O)c3)cc2)C(=O)N1Cc1ccc(F)cc1,Potency,[1],inactive
same,Potency,[2],inactive
same,Z-AUC,[3],0.689 (inactive)
same,Z-AUC,[3]; [8],0.417
same,Z-AUC,[3]; measured here: PEO4 Z-AUC,0.814
NC(=O)c1cnc2[nH]ccc2c1NC1C2CC3C[C@H]1CC(O)(C3)C2 (some centres not stated),Potency,[4],9340 nM (active)
same,Potency,[5],9340 nM (active)
same,Potency,[2],inactive
same,Potency,[6],inactive
same,Z-AUC,[3],0.584 (inactive)
same,Z-AUC,[3]; [8],0.594
same,Z-AUC,[3]; measured here: PEO4 Z-AUC,0.746
same,Potency,[7]; HiBiT,2220 nM (active)
same,"activity change, negative = inhibition",[7]; Viability,-16.1% (inactive)

# — PubChem BioAssay (NCATS)
